Assay results published in PubChem BioAssay (EPA / NIEHS).
“And” between values parts separate entries of the source, which are not always exact repeats. Identical values can stand only once. More than one record can exist for a structure, and the calls need not agree. The source made the active and inactive calls. How the source made its calls: active means hit-call score of the fitted dose curve at least 0.9, where 1 is the maximum; inactive means score below 0.9.

Assays:
[1] = read-out: Monokine induced gamma interferon (MIG), CXCL9 (gene 4283); experiment: BSK_hDFCGF_MIG: BioMAP Diversity Plus: hDFCGF Assay for Monokine induced gamma interferon (MIG) Biomarker Activity (AID 2283063); conditions: primary human foreskin fibroblasts; actives raise or lower the signal
In short: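 Fibroblasts (human foreskin, primary) dosed, 24 h, MIG by ELISA; fit bidirectional vs DMSO.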

[2] = read-out: Matrix Metallopeptidase 1 (MMP1), MMP1 (gene 4312); experiment: BSK_hDFCGF_MMP1: BioMAP Diversity Plus: hDFCGF Assay for Matrix Metallopeptidase 1 (MMP1) Biomarker Activity (AID 2283064); conditions: primary human foreskin fibroblasts; actives raise or lower the signal
In short: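 ELISA read-out of MMP1 from human foreskin fibroblasts (primary skin cells), 24 h post-dose. Gain or loss of signal was fitted bidirectionally versus DMSO negative control; cytotoxicity was checked by SRB in parallel cultures.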

[3] = read-out: Vascular cell adhesion molecule 1 (VCAM1), VCAM1 (gene 7412); experiment: BSK_hDFCGF_VCAM1: BioMAP Diversity Plus: hDFCGF Assay for Vascular cell adhesion molecule 1 (VCAM1) Biomarker Activity (AID 2283065); conditions: primary human foreskin fibroblasts; actives raise or lower the signal;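 on AC50: VCAM-1 protein level quantified by ELISA after 24 h chemical exposure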
In short: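 ELISA read-out of VCAM-1 on human skin fibroblasts, 24 h post-dose; gain or loss of signal fitted bidirectionally against DMSO baseline.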

[4] = read-out: Plasminogen activator inhibitor-1 (PAI1), SERPINE1 (gene 5054); experiment: BSK_hDFCGF_PAI1: BioMAP Diversity Plus: hDFCGF Assay for Plasminogen activator inhibitor-1 (PAI1) Biomarker Activity (AID 2283066); conditions: primary human foreskin fibroblasts; actives raise or lower the signal
In short: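 Fibroblasts from human foreskin were treated with test chemical. After 24 h, PAI-1 was measured by ELISA. Activity was fitted in both directions relative to DMSO.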

[5] = read-out: Intercellular Adhesion Molecule 1 (ICAM1), ICAM1 (gene 3383); experiment: BSK_KF3CT_ICAM1: BioMAP Diversity Plus: KF3CT Assay for Intercellular Adhesion Molecule 1 (ICAM1) Biomarker Activity (AID 2283067); conditions: primary human keratinocytes with fibroblasts; actives raise or lower the signal
In short: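 ELISA readout of ICAM-1; KF3CT human skin co-culture (keratinocytes + foreskin fibroblasts), 24 h post-dose; gain/loss fit vs DMSO baseline.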

[6] = read-out: Interferon-gamma inducible Protein 10 (IP10), CXCL10 (gene 3627); experiment: BSK_KF3CT_IP10: BioMAP Diversity Plus: KF3CT Assay for Interferon-gamma inducible Protein 10 (IP10) Biomarker Activity (AID 2283068); conditions: primary human keratinocytes with fibroblasts; actives raise or lower the signal
In short: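 Signal is secreted/surface IP-10 by ELISA in a human primary skin co-culture of keratinocytes and foreskin fibroblasts, taken 24 h post-dosing; DMSO served as negative control.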

[7] = BSK_KF3CT_SRB: Viability Assessment in the BioMAP Diversity Plus: KF3CT Assay (AID 2283069); conditions: primary human keratinocytes with fibroblasts;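 further: total protein by sulforhodamine B staining as a cytotoxicity measure; read 24 h after compound addition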
In short: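 SRB read-out at 560 nm (0.1% stain, TCA-fixed cells) gauges overt cytotoxicity in a human skin keratinocyte–fibroblast co-culture 24 h post-dosing. Signal change was fitted bidirectionally relative to DMSO control.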

[8] = read-out: Interleukin-1 alpha (IL1a), IL1A (gene 3552); experiment: BSK_KF3CT_IL1a: BioMAP Diversity Plus: KF3CT Assay for Interleukin-1 alpha (IL1a) Biomarker Activity (AID 2283070); conditions: primary human keratinocytes with fibroblasts; actives raise or lower the signal
In short: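 Primary skin co-culture (keratinocytes, foreskin fibroblasts), 24 h exposure; ELISA for IL-1a; bidirectional curve fit vs DMSO.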

[9] = read-out: TIMP metallopeptidase inhibitor 2 (TIMP2), TIMP2 (gene 7077); experiment: BSK_KF3CT_TIMP2: BioMAP Diversity Plus: KF3CT Assay for TIMP metallopeptidase inhibitor 2 (TIMP2) Biomarker Activity (AID 2283071); conditions: primary human keratinocytes with fibroblasts; actives raise or lower the signal
In short: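 Chemicals were dosed onto human skin primary co-cultures of keratinocytes and foreskin fibroblasts, and TIMP-2 was measured by ELISA after 24 hours. Activity in either direction was fitted relative to DMSO.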

[10] = read-out: TIMP metallopeptidase inhibitor 1 (TIMP1), TIMP1 (gene 7076); experiment: BSK_hDFCGF_TIMP1: BioMAP Diversity Plus: hDFCGF Assay for TIMP metallopeptidase inhibitor 1 (TIMP1) Biomarker Activity (AID 2283062); conditions: primary human foreskin fibroblasts; actives raise or lower the signal
In short: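 ELISA readout of TIMP-1 from human dermal foreskin fibroblast cultures 24 h post-dosing. Curves were fitted in both directions against DMSO baseline, with SRB total-protein staining in parallel cultures as a cytotoxicity check.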

Measured: AC50

CCOC(=O)COc1cc(-n2ncc(C(F)(F)F)c(C)c2=O)c(F)cc1Cl
not listed: [10]
inactive: all other assays above

S=C(S)NCCNC(=S)S.[Mn+2].[S-]C([S-])=NCCN=C([S-])[S-].[Zn+2]
active: [3] 5.37 µM and 12.4 µM
inactive: [1] | [2] | [3] | [4] | [5] | [6] | [7] | [9]

CCCN(CCC)C(=O)SCC
inactive: [10] | [1] | [2] | [3] | [4] | [5] | [6] | [7] | [8] | [9]
active: [6] 36.1 µM

CCCCOC(=O)C(C)Oc1ccc(Oc2ccc(C(F)(F)F)cn2)cc1 (centres undefined)
not listed: [10]
inactive: all other assays above

CSC(=O)c1cccc2nnsc12
not listed: [8]
inactive: all other assays above

c1ccc(Nc2ccccc2)cc1
not listed: [8]
inactive: all other assays above

C#CCOC(=O)[C@@H](C)Oc1ccc(Oc2ncc(Cl)cc2F)cc1
not listed: [10]
inactive: all other assays above

CC(C)CCCCCCc1ccc(O)cc1
active: [10] 11.9 µM | [1] 8.13 µM | [2] 9.57 µM | [3] 9.07 µM | [4] 11.1 µM | [5] 7.58 µM | [6] 9.35 µM | [7] 5.35 µM | [9] 6.18 µM

CC(=O)S[C@@H]1CC2=CC(=O)CC[C@]2(C)[C@H]2CC[C@@]3(C)[C@@H](CC[C@@]34CCC(=O)O4)[C@H]12
active: [1] 31.2 µM | [2] 31.3 µM | [4] 10.3 µM | [6] 33.4 µM | [8] 30.7 µM
inactive: [3] | [5] | [7] | [9]

COc1c(Cl)ccc(Cl)c1C(=O)O
inactive: all assays above

COC(=O)c1c(Cl)nn(C)c1S(=O)(=O)NC(=O)Nc1nc(OC)cc(OC)n1
active: [6] 20 µM
not listed: [8]
inactive: all other assays above

N[C@@H](Cc1cc(I)c(Oc2ccc(O)c(I)c2)c(I)c1)C(=O)O
active: [3] 6.76 µM
not listed: [8]
inactive: all other assays above

CCOC(=O)c1ccc(O)cc1
not listed: [8]
inactive: all other assays above

O=C(Nc1ccc([N+](=O)[O-])cc1Cl)c1cc(Cl)ccc1O
active: [10] 0.149 µM | [1] 0.148 µM | [2] 0.227 µM | [3] 0.148 µM | [4] 0.148 µM | [5] 1.24 µM | [6] 0.148 µM | [7] 0.148 µM | [9] 0.436 µM

CCCCCCC(C)OC(=O)COc1nc(F)c(Cl)c(N)c1Cl (centres undefined)
active: [10] 26 µM | [1] 15 µM | [2] 30.3 µM | [3] 13.4 µM | [4] 25.8 µM | [5] 31.4 µM | [7] 30.4 µM | [8] 33.3 µM | [9] 31.6 µM
inactive: [6]

Oc1ccc(C(c2ccc(O)cc2)C(Cl)(Cl)Cl)cc1
active: [10] 14.5 µM | [1] 26.7 µM | [2] 29.7 µM | [3] 20 µM | [4] 25.4 µM | [5] 36.4 µM | [6] 33.2 µM | [7] 24.1 µM | [8] 32.9 µM | [9] 20.7 µM

CCOC(=O)C(C)Oc1ccc(Oc2nc3ccc(Cl)cc3o2)cc1 (centres undefined)
active: [2] 20 µM
not listed: [10]
inactive: all other assays above

CC1(C)C(C=C(Cl)Cl)C1C(=O)OCc1cccc(Oc2ccccc2)c1 (centres undefined)
not listed: [8]
inactive: all other assays above

O=C(O)C1(C(=O)Nc2ccc(Cl)cc2Cl)CC1
not listed: [8]
inactive: all other assays above

COC(=O)c1ccc(CNS(C)(=O)=O)cc1S(=O)(=O)NC(=O)Nc1nc(OC)cc(OC)n1
not listed: [8]
inactive: all other assays above

COC(=O)c1ccccc1C(=O)O
active: [6] 10.4 µM
not listed: [10]
inactive: all other assays above

N#CSCSc1nc2ccccc2s1
inactive: [7]
active: [1] 1.67 µM and 1.3 µM | [2] 1.82 µM and 1.61 µM | [3] 1.37 µM and 460 nM | [4] 1.72 µM and 627 nM | [5] 7.09 µM and 10.6 µM | [6] 7.03 µM and 11.6 µM | [7] 5.31 µM | [9] 4.19 µM and 10.2 µM

CCCCC(CC)CN1C(=O)C2C3C=CC(C3)C2C1=O (centres undefined)
active: [2] 16 µM | [6] 20 µM
not listed: [8]
inactive: all other assays above

Cc1nn(C)c(Oc2ccccc2)c1C=NOCc1ccc(C(=O)OC(C)(C)C)cc1
active: [2] 34.5 µM | [3] 13.9 µM | [4] 24.2 µM | [6] 13 µM
not listed: [8]
inactive: all other assays above

CCSC(=O)N(CC(C)C)CC(C)C
not listed: [8]
inactive: all other assays above

CN(C)C(=O)Nc1ccc(Cl)c(Cl)c1
not listed: [8]
inactive: all other assays above

S=C([S-])NCCNC(=S)[S-].[Mn+2]
active: [1] 32.4 µM | [2] 4.73 µM | [4] 16.4 µM | [6] 27.4 µM
inactive: [10] | [7] | [9]

COC(=O)c1ccc(I)cc1S(=O)(=O)NC(=O)Nc1nc(C)nc(OC)n1
not listed: [10]
inactive: all other assays above

CCCOC(=O)NCCCN(C)C
not listed: [8]
inactive: all other assays above
